Data as given in PubChem BioAssay (NCATS).
Records with an inconclusive call do not appear. The source made the active and inactive calls. Unless noted, calls follow the shape of the full dose curve.

Assays:
[1] = Validation screen for inhibitors of Lassa infection (AID 463096)
[2] = qHTS for Inhibitors of the Functional Ribonucleoprotein Complex (vRNP) of Lassa (LASV) Arenavirus: LASV Primary Screen - GLuc reporter signal (AID 1347082; calls by dose curve; tested in HEK293 reporter line; also: series mostly up to about 57 µM; nearly all actives have a fitted effect of over 60% in size)
[3] = qHTS for Inhibitors of the Functional Ribonucleoprotein Complex (vRNP) of Lassa (LASV) Arenavirus: Viability assay - alamar blue signal for LASV Primary Screen (AID 1347083; calls by dose curve; tested in HEK293 reporter line; also: series mostly up to about 57 µM; nearly all actives have a fitted effect of over 80% in size)
[4] = qHTS for Inhibitors of the Functional Ribonucleoprotein Complex (vRNP) of Lymphocytic Choriomeningitis Arenaviruses (LCMV): Viability assay - alamar blue signal for LCMV Primary Screen (AID 1347085; calls by dose curve; tested in HEK293 reporter line; also: series mostly up to about 57 µM; nearly all actives have a fitted effect of over 80% in size)
[5] = target: Nucleoprotein (Lymphocytic choriomeningitis virus (strain Armstrong)) (UniProt P09992); test: qHTS for Inhibitors of the Functional Ribonucleoprotein Complex (vRNP) of Lymphocytic Choriomeningitis Arenaviruses (LCMV): LCMV Primary Screen - GLuc reporter signal (AID 1347086); also: series mostly up to about 57 µM; nearly all actives have a fitted effect of over 70% in size

Measured: Potency

Sequence of Nucleoprotein (Lymphocytic choriomeningitis virus (strain Armstrong)) (P09992 whole entry, looked up): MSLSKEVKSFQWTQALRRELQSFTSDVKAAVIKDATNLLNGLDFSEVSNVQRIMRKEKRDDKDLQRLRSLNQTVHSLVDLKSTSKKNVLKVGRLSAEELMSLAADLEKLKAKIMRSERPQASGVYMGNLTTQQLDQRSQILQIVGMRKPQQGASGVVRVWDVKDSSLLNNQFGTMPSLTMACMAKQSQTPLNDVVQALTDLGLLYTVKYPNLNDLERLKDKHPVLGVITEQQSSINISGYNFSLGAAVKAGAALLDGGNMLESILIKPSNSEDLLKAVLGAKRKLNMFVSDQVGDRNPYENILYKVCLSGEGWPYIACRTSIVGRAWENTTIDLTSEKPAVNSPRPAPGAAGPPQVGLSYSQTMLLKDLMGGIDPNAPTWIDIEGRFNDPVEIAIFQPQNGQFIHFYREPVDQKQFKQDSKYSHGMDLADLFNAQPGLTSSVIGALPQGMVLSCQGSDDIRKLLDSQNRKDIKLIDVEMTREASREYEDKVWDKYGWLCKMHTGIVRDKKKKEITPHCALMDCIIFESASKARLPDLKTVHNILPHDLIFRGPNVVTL

CNc1ncnc2c1ncn2[C@H]1C[C@H](OP(=O)(O)O)[C@@H](COP(=O)(O)O)O1
inactive: all assays above
